# Source: PubChem
# USP2a inh: USP2a (human) protease inhibition; O75604; USP2 core, Ub-CHOP2 coupled fluorogenic reporter, 485/531; Potency, µM (titrated, usually from 38.3 µM), most hits filed as inhibitors; 330,000 compounds, 0.01% hits
#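 USP2 core (10nM final) preincubated 30min RT with compound in 20mM Tris-HCl pH 8.0, 2mM CaCl2, 2mM beta-mercaptoethanol, 0.05% CHAPS; 25nM Ub-CHOP2 plus 25nM reporter substrate added, fluorescence (Ex485/Em531) read after 60min.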
# GLS inh: blocks human kidney-isoform glutaminase activity | GLS enzymatic activity, qHTS titration | 410,000 compounds, 0.21% hits | AID 624170 | Potency, µM (top dose mostly 45.5 µM), usual class: inhibitors | O94925
#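 Glutamate formation by hKGA was monitored fluorometrically using coupled glutamate oxidase, HRP and Amplex Red. Substrate was added as 1 mM L-glutamine solution; incubation was 30 min at RT after an initial read.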
# Tb PFK inh-1: blocks T. brucei phosphofructokinase; O15648; T. brucei PFK, ADP-Glo luminescence; Potency, µM (series often up to 57.5 µM), hits mostly inhibitors; 330,000 compounds, 0.17% hits; further: nearly all actives have a fitted effect of over 60% in size
#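 In TEA buffer at pH 8.0 with 5 mM MgCl2, enzyme (1.25 nM) converted F6P (0.5 mM) and ATP (0.1 mM) for 45 min at room temperature. ADP product was read by luciferase luminescence.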
# p53 reactivation: restores transcriptional activity of mutant p53. H1299 p53-A138V BP100-luciferase reporter, luminescence, 24 h. Potency, µM (titrated, usually from 92.2 µM), most hits filed as activators. 320,000 compounds, 0.063% hits; further: nearly all actives have a fitted effect of over 45% in size
#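 H1299 (p53-null), stable ts p53-A138V + BP100-Luc; 1000 cells/well, Opti-MEM/10% FBS; cpd 4 pt, 1:5; 24 h, 37 deg C, 5% CO2; detection reagent 10 min RT; luminescence.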
# TbPFK ATP: inhibits T. brucei PFK measured by ATP depletion; Tb PFK enzyme, ATP depletion, Kinase-Glo Plus luminescence; 1,100 compounds, 47% hits; shares compounds with Tb PFK inh-1; Potency, µM (highest dose often 57.5 µM); AID 504636; calls by dose curve; further: nearly all actives have a fitted effect of over 60% in size
# Tb PFK inh-2: validation of T. brucei phosphofructokinase inhibitors. 1,100 compounds, 41% hits. shares compounds with Tb PFK inh-1. purified T. brucei PFK, ADP-Glo luminescence, 45 min. Potency, µM (doses to about 57.5 µM), usual class: inhibitors; further: nearly all actives have a fitted effect of over 60% in size
# Numbers stand for hits; . = inactive; ? = inconclusive; / = no result given. Shown are actives, neighbours in structure and some others; about 0.39% of the full set was active somewhere. Unless noted, the call rests on the fitted dose curve; in most records, active means well fitted curve in the direction sought with a large enough effect; inconclusive means small, poorly fitted or top-dose-only effect, or another doubt; inactive means no such curve, though single readings can be large; an effect the other way counts as inactive or inconclusive.
SMILES,USP2a inh,GLS inh,Tb PFK inh-1,p53 reactivation,TbPFK ATP,Tb PFK inh-2
CC(=O)NC1=NC(=O)/C(=C/c2cc(C)n(-c3cccc(C(=O)O)c3)c2C)S1,.,.,?,.,?,?
Nc1nc2ccccc2n1CCOc1ccc(F)cc1,.,.,?,?,13µM,21µM
Cc1c(Cl)cccc1NC(=O)C(=O)NNC(=O)c1ccccc1F,.,.,?,.,.,?
Cc1nc2cc(NC(=O)COc3ccc(C#N)cc3)ccc2n1-c1ccccc1,.,.,21µM,.,?,?
CCc1ccc(CNCCc2ccc(F)cc2)cc1,.,.,.,.,/,/
Oc1cc2c(cc1O)C1c3ccc(O)c(O)c3OCC1(O)C2 (stereo not given),.,.,?,.,?,0.85µM
N=C1SCC(=O)N1c1ncc(Cc2cccc(Cl)c2)s1,.,.,?,.,23.9µM,?
Cc1ccc(C(=O)Nc2ccccc2)cc1S(=O)(=O)N1CCCC1,/,.,/,/,/,/
O=C(Cc1ccccc1)N1CCN(Cc2cccc(Cl)c2)CC1,.,.,.,.,/,/
CCN(CC)C(=O)c1ccc(NC(=O)c2cc(S(=O)(=O)N3CCCCCC3)ccc2OC)cc1,.,.,.,.,/,/
COc1ccc(OC)c(CCNCc2c(C(=O)O)c(C)n(Cc3ccc(F)cc3Cl)c2C)c1,/,.,/,/,/,/
Cc1cccc(NCc2ccc([N+](=O)[O-])s2)c1,.,.,?,/,21.3µM,?
O=C(NCc1cccc(Cl)c1)c1cc(COc2ccc3ncccc3c2)on1,.,.,15µM,.,12µM,13µM
O=C(COc1ccccc1[N+](=O)[O-])N1CCN(CCc2ccncc2)CC1,/,.,/,/,/,/
Cc1cccnc1NC(=S)Nc1ccc(Cl)c(Cl)c1,.,.,13µM,.,?,?
CCOc1cc(/C=C\[N+](=O)[O-])ccc1OCC(=O)Nc1ccccc1C,.,.,?,.,.,?
COC(=O)C(O)(c1ccc(NC(=O)c2cccs2)cc1)C(F)(F)F (stereo not given),.,.,.,.,/,/
COCCNC(=O)/C(C#N)=C/c1ccc(O)cc1,.,.,?,.,.,?
O=C(COc1ccccc1Cl)N1CCN(CCc2ccncc2)CC1,/,.,/,/,/,/
CC(C(Sc1ccccc1N)c1ccccc1)[N+](=O)[O-] (stereo not given),.,.,24µM,.,?,?
CC(=O)[C@@]1(O)CC[C@@H]2[C@@H]3CCC4=CC(=O)CC[C@]4(C)[C@]3(F)[C@@H](O)C[C@@]21C,/,.,/,/,/,/
S=C(Nc1ccccc1)Nc1cccc(Br)c1,.,.,.,.,/,/
COc1ccc2o/c(=N/NC(=O)c3cccs3)c(C(N)=O)cc2c1,.,.,?,?,.,?
Cc1ccc(-n2sc3ccccc3c2=O)cc1S(=O)(=O)N1CCCCC1,.,6.3µM,13µM,.,?,6.7µM
COP(=S)(OC)Oc1cc(Cl)c(Cl)cc1Cl,/,.,/,/,/,/
SMILES,USP2a inh,GLS inh,Tb PFK inh-1,p53 reactivation,TbPFK ATP,Tb PFK inh-2
CN1CCc2cccc3c2[C@@H]1Cc1ccc(O)c(O)c1-3,.,?,4.3µM,.,1.7µM,6µM
CC(=O)OC1(c2ccccc2)CCN(CCc2ccccc2)CC1,/,.,/,/,/,/
CC(Cc1ccccc1Sc1ccccc1O)N(C)C (stereo not given),.,.,.,.,/,/
Cc1ccccc1-n1sc2cc(F)ccc2c1=O,.,?,2.7µM,.,?,11µM
Cc1n[nH]c(C)c1Sc1ccccc1[N+](=O)[O-],.,.,?,.,?,?
O=C(NCc1cccc(Cl)c1)c1ccc2c(c1)OCCO2,.,?,24µM,?,13µM,19µM
O=C(O)c1cc(O)c2c(c1)[C@H]([C@H]1c3cc(C(=O)O)cc(O)c3C(=O)c3c(O[C@@H]4O[C@H](CO)[C@@H](O)[C@H](O)[C@H]4O)cccc31)c1cccc(OC3O[C@H](CO)[C@@H](O)[C@H](O)[C@H]3O)c1C2=O (stereo not given in full),?,?,?,.,?,4.78µM
Cc1ccc(-n2c(/C=C/c3cccs3)nc3ccccc3c2=O)cc1C,/,.,/,/,/,/
Cc1cc(OCC(=O)NCc2ccc(S(N)(=O)=O)cc2)c2c3c(c(=O)oc2c1)CCC3,.,.,.,.,/,/
O=C(NNC(=O)c1ccccc1Br)c1ccc2nc[nH]c2c1,.,.,21µM,.,?,?
COc1ccc(C)cc1-n1nnnc1SCC(=O)NC(=O)NCc1ccco1,.,.,11µM,.,.,.
